# Results reported in PubChem BioAssay (Tox21).
# Inconclusive results are not listed. Entries that show only a call come without a potency. Calls of active or inactive are those of the source. Unless noted, calls follow the shape of the dose curve; as a rule, active = well fitted curve in the direction sought with a large enough effect in the repeat runs; inconclusive = weak or mixed curves; inactive = no such curve, though single readings can be large; an effect the other way counts as inactive or inconclusive.
# Key:
# [1] = qHTS assay to identify small molecule antagonists of the glucocorticoid receptor (GR) signaling pathway - cell viability counter screen (AID 720693); also: nearly all actives have a fitted effect of over 55% in size
# [2] = qHTS assay for identifying genotoxic compounds that show differential cytotoxicity against isogenic chicken DT40 cell lines with known DNA damage response pathways - wild type cell line (AID 743012); also: nearly all actives have a fitted effect of over 60% in size; also: potency is read from the fitted curve at half-maximal effect
# How it was run: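 Endpoint: CellTiter-Glo luminescence, 30 min RT. Cells: wild type DT40, 300/well. Exposure: compounds in DMSO, 40 h, 37 C/5% CO2, after ~0.5 h pre-incubation.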
# [3] = qHTS assay to identify small molecule antagonists of the androgen receptor (AR) signaling pathway - cell viability counter screen (AID 743033; also: nearly all actives have a fitted effect of over 45% in size)
# [4] = qHTS assay to identify small molecule antagonists of the androgen receptor (AR) signaling pathway using the MDA cell line - cell viability counter screen (AID 743041; also: nearly all actives have a fitted effect of over 45% in size; also: potency is read from the fitted curve at half-maximal effect)
# How it was run: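 Compound exposure lasted 16 h at 37C in MDA-kb2 AR-luc cells stimulated with R1881. Protease-based CellTiter-Fluor reagent was applied for the final 30 min and fluorescence measured.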
# [5] = system: thyroid hormone receptor (rat, GH3 cells); assay: qHTS assay to identify small molecule agonists of the thyroid receptor (TR) signaling pathway (AID 743066; calls by dose curve)
# [6] = qHTS assay to identify small molecule antagonists of the estrogen receptor alpha (ER-alpha) signaling pathway - cell viability counter screen (AID 743074; calls by dose curve; also: nearly all actives have a fitted effect of over 45% in size)
# [7] = biological target: Estrogen receptor (Homo sapiens) (UniProt P03372); assay: qHTS assay to identify small molecule agonists of the estrogen receptor alpha (ER-alpha) signaling pathway (AID 743075; calls by dose curve)
# [8] = biological target: Estrogen receptor (Homo sapiens) (UniProt P03372); assay: qHTS assay to identify small molecule agonists of the estrogen receptor alpha (ER-alpha) signaling pathway using the BG1 cell line (AID 743079); also: nearly all actives have a fitted effect of over 20% in size; also: potency is read from the fitted curve at half-maximal effect
# [9] = qHTS assay to identify small molecule antagonists of the estrogen receptor alpha (ER-alpha) signaling pathway using the BG1 cell line (AID 743080; calls by dose curve;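 also: BG1 cells stimulated with 17beta-estradiol alongside compound; series mostly up to about 70 µM; nearly all actives have a fitted effect of over 25% in size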)
# How it was run: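 BG1-Luc-4E2 cells (endogenous full-length ER-alpha, stable 4×ERE-luciferase) were starved 5 days in phenol-red-free medium with 10% charcoal-stripped FBS, plated 24 h, then given compound plus 17beta-estradiol for 21.5 h at 37 C; ONE-Glo luminescence read after 30 min.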
# [10] = qHTS assay to identify small molecule antagonists of the estrogen receptor alpha (ER-alpha) signaling pathway using the BG1 cell line - cell viability counter screen (AID 743081);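 also: compound given together with 17beta-estradiol as the ER stimulus; nearly all actives have a fitted effect of over 45% in size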; also: potency is read from the fitted curve at half-maximal effect
# Aromatase (Homo sapiens) = Aromatase (Homo sapiens) (UniProt P11511); assay: qHTS assay to identify aromatase inhibitors (AID 743083); also: nearly all actives have a fitted effect of over 55% in size; also: potency is read from the fitted curve at half-maximal effect
# [11] = qHTS assay for identifying genotoxic compounds that show differential cytotoxicity against isogenic chicken DT40 cell lines with known DNA damage response pathways - Rad54/Ku70 mutant cell line (AID 743015); also: nearly all actives have a fitted effect of over 60% in size; also: potency is read from the fitted curve at half-maximal effect
# [12] = qHTS assay to identify small molecule antagonists of the thyroid receptor (TR) signaling pathway (AID 743065); also: nearly all actives have a fitted effect of over 55% in size; also: potency is read from the fitted curve at half-maximal effect
# How it was run: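 GH3.TRE-Luc rat pituitary cells (two TREs driving luciferase) were dosed with compound, then stimulated with 1 nM T3 (final) for 23.5 h at 37 C. ONE-Glo luminescence was the read-out, with CellTiter-Fluor fluorescence as the cytotoxicity counter-screen.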
# [13] = qHTS assay to identify small molecule antagonists of the thyroid receptor (TR) signaling pathway - cell viability counter screen (AID 743064); also: nearly all actives have a fitted effect of over 50% in size; also: potency is read from the fitted curve at half-maximal effect
# How it was run: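 GH3.TRE-Luc cells, 4 h pre-plating; cpd + T3 1 nM final; 37 °C 23.5 h; CellTiter-Fluor 30 min; fluorescence read.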
# [14] = biological target: Estrogen receptor (Homo sapiens) (UniProt P03372); assay: qHTS assay to identify small molecule antagonists of the estrogen receptor alpha (ER-alpha) signaling pathway (AID 743069; active = well fitted curve in the direction sought with a large enough effect in the signal ratio in the repeat runs, not every such curve was filed as active; the % refers to the signal ratio)
# How it was run: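 In this cell-based reporter format, GripTite HEK293 cells harbouring ER-alpha-UAS-bla were grown overnight with 2% charcoal-stripped FBS, dosed with DMSO-dissolved compounds, then challenged with 17beta-estradiol. After 18 hr at 37C, beta-lactamase activity was detected by FRET fluorescence.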
# [15] = biological target: Androgen receptor (Homo sapiens) (UniProt P10275); assay: qHTS assay to identify small molecule agonists of the androgen receptor (AR) signaling pathway using the MDA cell line (AID 743040; also: nearly all actives have a fitted effect of over 20% in size)
# How it was run: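 Testing was done with the MDA-kb2 AR-luc line, a human breast carcinoma stably transfected with MMTV-luciferase containing AR and GR response elements. Cells were exposed 16 h at 37C before ONE-Glo luminescence detection.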
# [16] = qHTS assay for identifying genotoxic compounds that show differential cytotoxicity against isogenic chicken DT40 cell lines with known DNA damage response pathways - Rev3 mutant cell line (AID 743014); also: nearly all actives have a fitted effect of over 55% in size; also: potency is read from the fitted curve at half-maximal effect
# [17] = biological target: Androgen receptor (Homo sapiens) (UniProt P10275); assay: qHTS assay to identify small molecule agonists of the androgen receptor (AR) signaling pathway (AID 743036; active = well fitted activation curve with a large enough effect in the signal ratio in the repeat runs, with a control signal flat, not every such curve was filed as active; the % refers to the signal ratio)
# How it was run: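 AR-bla HEK293 cells, 2,000/well; 4 h preincubation 37C/5% CO2; compound (DMSO) 16 h at 37C; LiveBLAzer B/G FRET substrate 2 h RT; fluorescence intensity read-out.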
# Sequence of Androgen receptor (Homo sapiens) (P10275 whole entry, looked up): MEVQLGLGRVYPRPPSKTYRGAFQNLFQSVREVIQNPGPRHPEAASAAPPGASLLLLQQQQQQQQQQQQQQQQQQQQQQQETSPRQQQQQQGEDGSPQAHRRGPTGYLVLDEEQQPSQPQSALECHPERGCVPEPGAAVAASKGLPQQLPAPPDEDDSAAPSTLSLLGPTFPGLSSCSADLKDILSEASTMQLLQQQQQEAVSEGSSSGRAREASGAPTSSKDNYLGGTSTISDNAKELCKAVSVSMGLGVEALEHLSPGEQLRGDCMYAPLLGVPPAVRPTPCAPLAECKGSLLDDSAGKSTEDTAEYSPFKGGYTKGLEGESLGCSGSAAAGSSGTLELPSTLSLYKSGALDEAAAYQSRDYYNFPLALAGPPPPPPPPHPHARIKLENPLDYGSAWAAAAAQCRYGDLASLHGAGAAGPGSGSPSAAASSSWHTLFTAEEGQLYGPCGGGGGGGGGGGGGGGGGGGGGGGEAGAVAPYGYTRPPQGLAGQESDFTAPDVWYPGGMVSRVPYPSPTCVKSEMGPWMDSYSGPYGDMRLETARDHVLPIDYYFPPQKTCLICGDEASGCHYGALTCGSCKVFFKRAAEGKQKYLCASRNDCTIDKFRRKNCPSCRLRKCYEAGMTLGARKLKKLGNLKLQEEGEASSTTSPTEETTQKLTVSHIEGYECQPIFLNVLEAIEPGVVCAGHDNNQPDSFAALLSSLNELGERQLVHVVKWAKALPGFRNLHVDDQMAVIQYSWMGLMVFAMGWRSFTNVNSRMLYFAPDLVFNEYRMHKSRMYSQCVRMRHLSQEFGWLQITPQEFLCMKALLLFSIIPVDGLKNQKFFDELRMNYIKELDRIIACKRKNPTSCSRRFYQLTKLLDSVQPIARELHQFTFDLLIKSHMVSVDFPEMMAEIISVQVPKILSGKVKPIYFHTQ
# Sequence of Estrogen receptor (Homo sapiens) (P03372 whole entry, looked up): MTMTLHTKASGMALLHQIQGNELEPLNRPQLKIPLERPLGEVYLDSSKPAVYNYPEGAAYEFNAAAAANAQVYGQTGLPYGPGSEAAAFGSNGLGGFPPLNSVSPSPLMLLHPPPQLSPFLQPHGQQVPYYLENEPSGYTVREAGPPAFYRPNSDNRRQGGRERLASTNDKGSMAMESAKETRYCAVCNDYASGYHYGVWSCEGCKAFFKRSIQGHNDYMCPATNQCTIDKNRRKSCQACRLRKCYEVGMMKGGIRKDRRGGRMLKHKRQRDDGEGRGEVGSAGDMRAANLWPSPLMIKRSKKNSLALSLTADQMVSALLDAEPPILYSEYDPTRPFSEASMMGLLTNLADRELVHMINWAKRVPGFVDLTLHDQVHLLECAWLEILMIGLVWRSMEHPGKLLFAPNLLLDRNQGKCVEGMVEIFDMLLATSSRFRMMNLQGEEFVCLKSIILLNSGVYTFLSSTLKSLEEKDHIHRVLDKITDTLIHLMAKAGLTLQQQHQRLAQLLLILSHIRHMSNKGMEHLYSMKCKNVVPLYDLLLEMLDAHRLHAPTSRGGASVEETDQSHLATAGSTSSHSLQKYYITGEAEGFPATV
# Sequence of Aromatase (Homo sapiens) (P11511 whole entry, looked up): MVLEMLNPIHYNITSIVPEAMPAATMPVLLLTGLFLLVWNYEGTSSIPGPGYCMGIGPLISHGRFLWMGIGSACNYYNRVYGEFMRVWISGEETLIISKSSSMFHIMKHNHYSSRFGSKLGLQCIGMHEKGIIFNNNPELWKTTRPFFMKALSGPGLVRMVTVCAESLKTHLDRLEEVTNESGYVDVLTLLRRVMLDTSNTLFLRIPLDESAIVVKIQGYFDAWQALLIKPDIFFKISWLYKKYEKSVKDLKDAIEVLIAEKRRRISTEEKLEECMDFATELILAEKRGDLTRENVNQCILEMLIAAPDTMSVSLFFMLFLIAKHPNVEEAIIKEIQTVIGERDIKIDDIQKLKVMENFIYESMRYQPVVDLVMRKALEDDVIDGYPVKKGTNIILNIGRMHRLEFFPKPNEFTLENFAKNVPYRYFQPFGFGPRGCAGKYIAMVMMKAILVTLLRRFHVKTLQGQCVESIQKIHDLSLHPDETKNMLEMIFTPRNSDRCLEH
SMILES,Potency [1],Potency [2],Potency [3],Potency [4],Potency [5],Potency [6],Potency [7],Potency [8],Potency [9],Potency [10],Potency (Aromatase (Homo sapiens)),Potency [11],Potency [12],Potency [13],Potency [14],Potency [15],Potency [16],Potency [17]
Cc1oc(-c2ccccc2)nc1CCOc1cccc2c1ccn2CCC(=O)O,inactive,inactive,inactive,inactive,inactive,inactive,inactive,inactive,inactive,inactive,inactive,,,,,,,
O=[N+]([O-])c1cccc(S(=O)(=O)O)c1,inactive,inactive,inactive,inactive,inactive,inactive,,,,inactive,inactive,inactive,inactive,,,,,
CCN(CC)c1ccc2c(-c3ccccc3C(=O)O)c3ccc(=[N+](CC)CC)cc-3oc2c1,inactive,12.2 µM (active),,24.3 µM (active),,inactive,inactive,,inactive,9.69 µM (active),,8.63 µM (active),,5.45 µM (active),,,,
CC(=O)c1ccc2c(c1)N(CCCN(C)C)c1ccccc1S2,inactive,12.7 µM (active),inactive,inactive,,inactive,inactive,inactive,inactive,inactive,,,10.1 µM (active),10.1 µM (active),inactive,,,
O=C(O)CC(=O)C(=O)O,inactive,inactive,inactive,inactive,,inactive,,,,inactive,inactive,inactive,,inactive,,,,
CN(C)CCN(Cc1ccc(Cl)cc1)c1ccccn1,inactive,12.7 µM (active),inactive,inactive,inactive,inactive,,,,inactive,inactive,,10.1 µM (active),11.4 µM (active),,,,
C#Cc1cccc(Nc2ncnc3cc(OCCOC)c(OCCOC)cc23)c1,inactive,11.9 µM (active),inactive,inactive,inactive,,inactive,inactive,inactive,,18.8 µM (active),13.3 µM (active),,inactive,,,,
CCCCCCCCCOS(=O)(=O)O,inactive,inactive,inactive,inactive,inactive,inactive,inactive,34.4 µM (active),inactive,inactive,inactive,inactive,inactive,,,,,
O=C(Nc1ccccc1)c1ccccc1O,inactive,48.6 µM (active),,,inactive,,,,,inactive,inactive,30.6 µM (active),61.1 µM (active),inactive,,inactive,,
Cc1cccc(Nc2ccccc2)c1,inactive,,,inactive,inactive,inactive,,,,inactive,,48.6 µM (active),,,,inactive,30.6 µM (active),inactive
S=C([S-])NCCNC(=S)[S-].[Mn+2],inactive,61.1 µM (active),inactive,inactive,inactive,,,,,,inactive,61.1 µM (active),inactive,,,,,
Cc1cc(N)c2cc(NC(=O)Nc3ccc4nc(C)cc(N)c4c3)ccc2n1,inactive,,inactive,,inactive,inactive,,,,inactive,inactive,16.8 µM (active),29.8 µM (active),29.8 µM (active),,inactive,21.1 µM (active),inactive
CCOc1ccc(N)c([N+](=O)[O-])c1,inactive,inactive,inactive,,inactive,inactive,inactive,inactive,inactive,inactive,inactive,inactive,inactive,inactive,inactive,,,
C[Si](C)(CCCN)O[Si](C)(C)CCCN,inactive,inactive,inactive,inactive,,inactive,inactive,inactive,inactive,,inactive,,,inactive,,,,
CN1C[C@H]2c3ccccc3Oc3ccc(Cl)cc3[C@@H]2C1,inactive,26.6 µM (active),inactive,inactive,,inactive,inactive,inactive,inactive,inactive,,29.8 µM (active),,15 µM (active),,,,
CCCCCCCCCCCCCCOS(=O)(=O)O,inactive,inactive,,inactive,inactive,inactive,inactive,inactive,inactive,inactive,inactive,,48.6 µM (active),,inactive,,,
COc1cccc(N(C)C(=S)Oc2ccc3c(c2)CCCC3)n1,inactive,26.6 µM (active),,inactive,inactive,,inactive,,,inactive,inactive,26.6 µM (active),,inactive,,,,
OC(C#CCN1CCCC1)(c1ccccc1)c1ccccc1,inactive,23.7 µM (active),inactive,inactive,inactive,inactive,,,,,inactive,26.6 µM (active),,,,,,
C#CCN(C)CCCOc1ccc(Cl)cc1Cl,inactive,,inactive,inactive,inactive,inactive,inactive,29.8 µM (active),,inactive,inactive,,inactive,,inactive,,inactive,
